Common to all, as to details: 25 µM; exposure: 24-48 hpf
For assay [1], the system named is Danio rerio Tg(wt1b:EGFP) embryo, pronephros. Put plainly: glomerular separation, fold change vs DMSO control; higher = glomeruli further apart (abnormal). In a few lines:
(§1)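 In HEPES-buffered E3 with 0.003% PTU and 0.5% DMSO, dechorionated Tg(wt1b:EGFP) zebrafish embryos were exposed to 25 μM compound from 24 to 48 hpf at 28.5°C. Pronephroi were then imaged dorsally at 470 nm in 10 z-slices, in 96-well plates filled with agarose. On maximum projections, a Fiji macro turned 16 manually placed reference points into distances and angles, and values more than 2 SD from the feature mean were excluded. Features are fold changes relative to the mean of DMSO-treated embryos from the same day.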

The test system is the same in assay [2]. Put plainly: glomerular width (mean of left and right), fold change vs DMSO control; higher = wider glomerulus. In a few lines:
as §1

The test system is the same in assay [3]. Put plainly: fraction of imaged embryos annotated as normal kidney; higher = less nephrotoxic; extreme values may be limits of the assay. In a few lines: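 Dechorionated Tg(wt1b:EGFP) zebrafish embryos were exposed in 12-well plates to 25 μM compound in 0.5% DMSO, 5 mM HEPES-buffered E3 with 0.003% PTU, from 24 to 48 hpf at 28.5°C. Tricaine-anaesthetised larvae were oriented dorsally in agarose-filled 96-well plates, and pronephroi were imaged by widefield fluorescence (470 nm, 10 z-slices). Each embryo was manually annotated from maximum projections. The read-out is the fraction of embryos per treatment assigned to the normal-kidney category.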

Assay [4] shares this test system. In words: pronephric angle neck segment to proximal convoluted tubule (mean of left and right), fold change vs DMSO control; higher = larger pronephric angle. In a few lines:
as §1

Where a name gives a salt, the structure may show the parent alone. ± gives the standard deviation or the standard deviation of the averaged measurements.

`CO/N=C(\C(=O)N[C@@H]1C(=O)N2C(C(=O)OC(C)OC(C)=O)=C(COC(N)=O)CS[C@H]12)c1ccco1` (stereo partly specified) [Cefuroxime axetil] showed a glomerular separation in assay [1] of 1.21 ± 0.5. This compound also came in with a glomerular width in assay [2] of 1.02 ± 0.023. Further, in assay [3], the “fraction of imaged embryos annotated as normal kidney” value (“fraction of imaged embryos annotated” below) was determined as 0.917. The “pronephric angle neck segment” value in assay [4] worked out at 1.04 ± 0.088.

`CN(N=O)C(=O)N[C@@H](C=O)[C@@H](O)[C@H](O)[C@H](O)CO` [Streptozotocin]: in assay [1], the glomerular separation worked out at 0.671 ± 0.14. The compound also had a glomerular width in assay [2] of 1.06 ± 0.047. Also, the “fraction of imaged embryos annotated” value in assay [3] stood at 1. The “pronephric angle neck segment” value in assay [4] turned out to be 1.01 ± 0.025.

The compound `N#Cc1ccc(C(c2ccc(C#N)cc2)n2cncn2)cc1` [Letrozole] displayed a glomerular separation in assay [1] of 1.1 ± 0.4. This compound also had a glomerular width in assay [2] of 1.023 ± 0.0059. In addition, the “fraction of imaged embryos annotated” value in assay [3] was determined as 0.917. Further, in assay [4], the “pronephric angle neck segment” value is 0.938 ± 0.014.

Turning to `C[N+]1(C)CCC(OC(=O)C(O)(c2ccccc2)C2CCCC2)C1` (stereo unspecified) [Glycopyrrolate], the glomerular separation in assay [1] was found to be 1.14 ± 0.48. For the same compound, the glomerular width in assay [2] came to 1.02 ± 0.055. In assay [3], the “fraction of imaged embryos annotated” value is 0.583. In assay [4], the “pronephric angle neck segment” value was found to be 1.06 ± 0.028.

Consider `CC(C)(C)c1ccc(C(O)CCCN2CCC(C(O)(c3ccccc3)c3ccccc3)CC2)cc1` (stereo unspecified) [Terfenadine], for which, in assay [1], the glomerular separation is 0.943 ± 0.3. The glomerular width in assay [2] turned out to be 1.023 ± 0.0083. In addition, in assay [3], the “fraction of imaged embryos annotated” value came to 0.583. Also, the “pronephric angle neck segment” value in assay [4] came out at 1.02 ± 0.039.

For the compound `Cc1ccccc1C(OCCN(C)C)c1ccccc1` (stereo unspecified) [Orphenadrine hydrochloride], in assay [1], the glomerular separation came out at 0.79 ± 0.21. For the same compound, the glomerular width in assay [2] was found to be 1.04 ± 0.013. The “fraction of imaged embryos annotated” value in assay [3] was 0.833. The “pronephric angle neck segment” value in assay [4] was found to be 1 ± 0.015.

As to `CN(C)CCC(c1ccccc1)c1ccccn1` (stereo unspecified) [Pheniramine maleate], the glomerular separation in assay [1] worked out at 0.928 ± 0.19. In addition, the glomerular width in assay [2] was 1.07 ± 0.064. Also, the “fraction of imaged embryos annotated” value in assay [3] is 0.833. The “pronephric angle neck segment” value in assay [4] turned out to be 0.9206 ± 0.0039.

`CC(=O)OCC(=O)[C@@]1(O)CC[C@H]2[C@@H]3CCC4=CC(=O)CC[C@]4(C)[C@@]3(F)[C@@H](O)C[C@@]21C` [Fludrocortisone acetate] displayed a glomerular separation in assay [1] of 1.6 ± 0.63. The same compound gave a glomerular width in assay [2] of 1.23 ± 0.023. The “fraction of imaged embryos annotated” value in assay [3] worked out at 0.583. Also, the “pronephric angle neck segment” value in assay [4] stood at 1.18 ± 0.16.

As for `CCCCN1CCCCC1C(=O)Nc1c(C)cccc1C` (stereo unspecified) [Bupivacaine hydrochloride], in assay [1], the glomerular separation came to 1.23 ± 0.54. In assay [2], this compound came in with a glomerular width of 0.946 ± 0.021. Further, the “fraction of imaged embryos annotated” value in assay [3] was 0.667. The “pronephric angle neck segment” value in assay [4] was found to be 1.01 ± 0.13.

For the origin of these results see the supplement of paper PMC7366291.
